Assay [1] can be described thus: compounds altering circadian rhythm period length – cell-based, LOPAC library, luminescence reporter (AID 2774; call rule not given here;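 note: values are relative to mean of DMSO wells on each plate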). To be noted: circadian reporter cells, at 7 µM, actives lie on both sides.
Assay [2] can be described thus: compounds altering viability of human ES cells (AID 493140; call rule not given here;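 note: cells exposed to compounds for four days before counting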). To be noted: human embryonic stem cell survival screen; stronger effect = higher value.
Assay [3] is described as follows: P. berghei load reduction in hepatocytes – cell-based, HepG2, luciferase luminescence, HepG2 viability, primary screen (AID 624349; in the data active = parasite load remaining mostly below about 12%, no sharp cut-off; inactive = mostly above about 10%;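 note: 100% = mean of DMSO negative control wells on the same plate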). To be noted: P. berghei liver stage in HepG2, luciferase luminescence, concentration not given here; parasite load remaining: stronger effect = lower value; viability: measured here: HepG2 viability without parasites.
In assay [4] the test system is Hepatitis C virus NS3 helicase. Description: blockers of NS3h binding to ssDNA – biochemical, fluorescence polarization, LOPAC1280 library, primary screen (AID 687035; in the data active = inhibition above about 37%). The following applies: Purified HCV NS3 helicase, Cy5-dT15 ssDNA binding fluorescence polarization; stronger effect = higher value; concentration not given here. (Polarisation of emitted light reports the rotation of a fluorescent probe.)

The nature of assay [5]: compounds altering Cy5-DNA-NS3h complex signal – biochemical, LOPAC1280, artefact control for HCV NS3 helicase inhibitor project (AID 687037; call rule not given here). The following applies: Cy5-DNA-NS3h complex fluorescence interference counterscreen. (Counterscreens check selectivity or assay interference.)
The test system of assay [6] is Aerobactin synthetase IucA (Klebsiella pneumoniae). Description: inhibition of K. pneumoniae IucA enzyme – biochemical, Tocris library, absorbance (AID 1345561; call rule not given here;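 note: 100% = enzyme without compound and 0% = no enzyme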). The following applies: purified IucA enzyme assay, absorbance (OD) read-out; stronger effect = lower value;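 tested at 8 µM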.
The nature of assay [7]: viability loss in pontine glioma line – cell-based, SU-DIPG-XIII, MIPE4.0, CellTiter-Glo, qHTS, dose response (AID 1347061; cut-off not given, nearly all actives have AC50 up to about 37 µM;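 note: cells exposed to compound for 48 hours before readout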). To be noted: CellTiter-Glo ATP luminescence.
Assay [8] in a line: growth inhibition of DIPG cells – cell-based, MIPE5.0 library, qHTS (AID 1347068; cut-off not given, nearly all actives have IC50 up to about 30 µM). To be noted: SU-DIPG-XXV viability. (In qHTS, concentration-response curves come from the screen itself.)
Assay [9] can be described thus: chitosan synthesis blockers in C. neoformans – flow cytometry, Cibacron Brilliant Red staining (AID 1347148; call rule not given here;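 note: compound exposure lasted three days at 37 degrees C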). To be noted: Cryptococcus neoformans chitosan, stronger effect = lower value; at 10 µM unless noted.
The nature of assay [10]: compounds altering HSF1 focus formation in cells – imaging, Selleck Cancer Library (AID 1347162; in the data active = plate-normalised HSF1 focus index below about 0.46). To be noted: human cells, HSF1 nuclear foci imaging, at 10 µM; SSMD: measured here: HSF1 foci SSMD mean; cell count: measured here: cell number; plate-normalised HSF1 focus index: stronger effect = lower value.
The nature of assay [11]: blockers of cellular phospholipid synthesis – cell-based, LOPAC library, screen 4, primary screen (AID 1347384; call rule not given here). The following applies: animal cells, phospholipid biosynthesis inhibition screen; at 10 µM.
Assay [12] is described as follows: MELAS cybrid and Rieske KO viability enhancers – cell-based, MELAS cybrids, Rieske KO mouse fibroblasts, CellTiter-Glo, primary screen (AID 1508586;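 active = mean z-score across replicates of 1.96 or higher in either the MELAS or the Rieske mutant cell line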;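 note: z relative to plate mean and SD of compound and empty wells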). The following applies: low glucose.
The nature of assay [13]: drug combination growth inhibition, ovarian cancer – cell-based, oncology-focused library, rucaparib conditional, profiling panel (AID 1508598). To be noted: patient-derived ovarian cancer cells, CellTiter-Glo viability, 144 h, stronger effect = lower value.
Assay [14] is described as follows: galactose survival enhancers in mitochondrial complex I cybrids – cell-based, galactose medium, ATP luminescence, primary screen (AID 1645843;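 active = z-score of at least 1.8 in each of two replicates, scored against plate mean and spread of sample wells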;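 note: positive z means more ATP and so rescue of galactose-driven cybrid death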). To be noted: complex I mutant cybrid cells, 72 h, stronger effect = higher value.
Assay [15] is described as follows: viability loss in pontine glioma line – cell-based, JHH-DIPG-1, MIPE4.0, CellTiter-Glo, qHTS, dose response (AID 1347062; cut-off not given, nearly all actives have AC50 up to about 27 µM;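 for AC50: cells exposed to compound for two days before readout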). To be noted: JHH-DIPG-1 viability, CellTiter-Glo ATP luminescence.
A short description of assay [16]: viability loss with induced miR-34 in A549 – imaging, A549 dox-inducible miR-34, nuclei and caspase counts, primary screen (AID 1347080;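 active = compounds whose cell count with miR-34 switched on is under 0.7 times the count with it off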). To be noted: A549 miR-34 inducible, Hoechst nuclei count, 48 h.
[17] abbreviates: MELAS cybrid survival, CellTiter-Glo 48 h, stronger effect = higher value.
[18] abbreviates: Rieske KO mouse fibroblast survival, CellTiter-Glo 72 h.
The mark [19] stands for this setting: stronger effect = lower value, cell number ratio, induced over uninduced.
Where [20] appears, read: measured here: relative caspase fold change +Dox/-Dox.
The mark [21] stands for this setting: measured here: total cells with miR-34 induction, stronger effect = lower value.
Where [22] appears, read: measured here: total cells without miR-34 induction.

Molecules are shown by their SMILES. Values joined by “and” are separate entries in the source; they are usually repeats but may differ in a detail not shown here. Equal entries are not always repeated. Results filed as inconclusive are left out. Active and inactive are the calls of the source.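 Rule for the calls, unless noted: active = normalized viability below 100% at a tested concentration; inactive = the rest.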

Consider `O=c1cc(N2CCOCC2)oc2c(-c3ccccc3)cccc12`, for which the period change in assay [1] is 0.01 h (inactive). In addition, in [2], the survival is 83.6 (inactive). Besides, in assay [3], the parasite load remaining is 36% (inactive). Further, the viability (usually a read-out of living cells in per cent, often relative to untreated cells) in assay [3] is 79.9%; in assay [13] (at 0.000305 µM, OCI-C5x cells, with rucaparib 10 µM, 100% = cells with rucaparib alone), 97.6% (active); in assay [13] (at 0.000305 µM, OCI-C5x cells, without rucaparib) it was 103% (inactive); in [13] (at 0.000305 µM, OCI-P5x cells, with rucaparib 20 µM, 100% = cells with rucaparib alone), 93.4% (active); in assay [13] (at 0.000305 µM, OCI-P5x cells, without rucaparib) it was 83.4% (active); in assay [13] (at 0.00122 µM, OCI-C5x cells, with rucaparib 10 µM, 100% = cells with rucaparib alone), 102% (inactive). Further, the viability is 103% (inactive) in assay [13] (at 0.00122 µM, OCI-C5x cells, without rucaparib); 97.2% (active) in assay [13] (at 0.00122 µM, OCI-P5x cells, with rucaparib 20 µM, 100% = cells with rucaparib alone); 86.3% (active) in assay [13] (at 0.00122 µM, OCI-P5x cells, without rucaparib); 93% (active) in assay [13] (at 0.00488 µM, OCI-C5x cells, with rucaparib 10 µM, 100% = cells with rucaparib alone); 104% (inactive) in [13] (at 0.00488 µM, OCI-C5x cells, without rucaparib); 99.1% (active) in assay [13] (at 0.00488 µM, OCI-P5x cells, with rucaparib 20 µM, 100% = cells with rucaparib alone). For the same compound, the viability in [13] (at 0.00488 µM, OCI-P5x cells, without rucaparib) was 95.7% (active); in assay [13] (at 0.0195 µM, OCI-C5x cells, with rucaparib 10 µM, 100% = cells with rucaparib alone), 102% (inactive); in [13] (at 0.0195 µM, OCI-C5x cells, without rucaparib) it was 104% (inactive); in assay [13] (at 0.0195 µM, OCI-P5x cells, with rucaparib 20 µM, 100% = cells with rucaparib alone) it was 98.1% (active); in assay [13] (at 0.0195 µM, OCI-P5x cells, without rucaparib) it was 96% (active); in [13] (at 0.0781 µM, OCI-C5x cells, with rucaparib 10 µM, 100% = cells with rucaparib alone), 106% (inactive). For the same compound, the viability in [13] (at 0.0781 µM, OCI-C5x cells, without rucaparib) is 101% (inactive); in assay [13] (at 0.0781 µM, OCI-P5x cells, with rucaparib 20 µM, 100% = cells with rucaparib alone), 102% (inactive); in assay [13] (at 0.0781 µM, OCI-P5x cells, without rucaparib), 98.9% (active); in assay [13] (at 0.313 µM, OCI-C5x cells, with rucaparib 10 µM, 100% = cells with rucaparib alone), 106% (inactive); in assay [13] (at 0.313 µM, OCI-C5x cells, without rucaparib), 108% (inactive); in assay [13] (at 0.313 µM, OCI-P5x cells, with rucaparib 20 µM, 100% = cells with rucaparib alone) it was 98% (active). In addition, the viability in [13] (at 0.313 µM, OCI-P5x cells, without rucaparib) is 97.6% (active); in assay [13] (at 1.25 µM, OCI-C5x cells, with rucaparib 10 µM, 100% = cells with rucaparib alone), 94% (active); in assay [13] (at 1.25 µM, OCI-C5x cells, without rucaparib), 109% (inactive); in assay [13] (at 1.25 µM, OCI-P5x cells, with rucaparib 20 µM, 100% = cells with rucaparib alone), 99.6% (active); in assay [13] (at 1.25 µM, OCI-P5x cells, without rucaparib), 102% (inactive); in assay [13] (at 5 µM, OCI-C5x cells, with rucaparib 10 µM, 100% = cells with rucaparib alone), 98.7% (active). For the same compound, the viability in [13] (at 5 µM, OCI-C5x cells, without rucaparib) is 107% (inactive); in assay [13] (at 5 µM, OCI-P5x cells, with rucaparib 20 µM, 100% = cells with rucaparib alone), 96.2% (active); in [13] (at 5 µM, OCI-P5x cells, without rucaparib), 93.7% (active). The inhibition (as a rule, the drop in the measured response relative to a control, in per cent) in [4] is -3% (inactive). The fluorescence ratio (interference) in assay [5] was 1 (inactive). In addition, in assay [6], the remaining activity – broadly, the signal under treatment as a percentage of the control signal – is 118% (inactive). For the same compound, the outcome in assay [7], in assay [8] and in assay [11] was inactive. Moreover, the fold fluorescence in assay [9] is 9.29 [at 162.7 µM] (inactive). The SSMD in [10] was found to be 1.15. In [10], the cell count turned out to be 6500. In addition, the plate-normalised HSF1 focus index in assay [10] was 1.06 (inactive). Further, the z-score in assay [12] (setting [17]) is -0.417 (inactive); in assay [12] (setting [18]), 0.668; in assay [14] it was 5.55 (active) and 5.94 (active).
For the compound `Cc1ccc(NC(=O)c2cccc(N(C)C)c2)cc1NC(=O)c1ccc(O)cc1`, the survival in assay [2] was 103 (inactive). Besides, the remaining activity in [6] is 115% (inactive). Further, the AC50 – broadly, the concentration at which the activity in the assay is half-maximal – in assay [7] is 662 nM (active); in assay [15], 3320 nM (active). In addition, the call in assay [8] was inactive. Moreover, the fold change in assay [16] (setting [19]) was 1.11 (inactive) and 0.903 (inactive) and 0.921 (inactive); in assay [16] (setting [20]) it was 0.888 and 0.797 and 0.511. For the same compound, the cell count is 2990 and 8110 and 7940 in assay [16] (setting [21]); 2700 and 8980 and 8620 in assay [16] (setting [22]). For the same compound, the fold fluorescence in [9] is 3.78 [at 128.4 µM] (inactive). For the same compound, the z-score is -0.437 (inactive) in assay [12] (setting [17]), 0.706 in assay [12] (setting [18]) and 1.09 (inactive) in [14].
On to `C[C@H](NC(=O)c1sccc1OCc1ccc(Cl)cc1)c1ccccc1`, for which, in [6], the remaining activity is 124% (inactive). The result in assay [8] was inactive. The fold change in assay [16] (setting [19]) is 1.09 (inactive); in assay [16] (setting [20]) it was 1.01. Also, the cell count in assay [16] (setting [21]) came to 4320; in assay [16] (setting [22]), 3970. Moreover, the z-score in assay [14] is -1.04 (inactive).
Take `O=C(/C=C/c1c(C(=O)O)[nH]c2cc(Cl)cc(Cl)c12)Nc1ccccc1`: the remaining activity in assay [6] is 87.2% (inactive). Also, the compound was called inactive in assay [7] and in assay [15]. Further, the fold change in assay [16] (setting [19]) is 0.942 (inactive); in assay [16] (setting [20]), 1.32. The values for the cell count in assay [16] (setting [21]) and in assay [16] (setting [22]) were 8890 and 9440, respectively. Further, the z-score in assay [14] is 4.95 (active).
For `CC(C)(C)/[N+]([O-])=C/c1ccc(S(=O)(=O)O)cc1S(=O)(=O)O`, in [6], the remaining activity is 104% (inactive). Moreover, the result in [7] and in assay [15] was inactive. Besides, the fold change in assay [16] (setting [19]) is 1.35 (inactive); in [16] (setting [20]) it was 1.12. The cell count came out at 7460 in assay [16] (setting [21]) and 5520 in [16] (setting [22]). Also, in [14], the z-score is 2.67 (inactive).

Values taken from PubChem BioAssay.
